# NADH enzymes – inhibition of NAD/NADH coupling enzymes, library profiling. coupled PK/LDH NADH assays, four targets. IC50, µM (top dose mostly 10 µM), without a hit: top-dose inhibition. 65,000 tested, 0.02% active. AID 774;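 active = single-dose screening hits from any of four coupled enzyme assays that gave an IC50 when retested across doses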;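 also: the DPM-DC format reads NADH fluorescence rather than 340 nm absorbance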
# PMK inhibit – blocks S. pneumoniae phosphomevalonate kinase; purified PMK, PK/LDH-coupled NADH absorbance 340 nm; inhibition, % at 10 µM; 65,000 tested, 0.49% active; AID 539;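 active = top-ranked compounds by inhibition in the single 10 µM screen, taking a fixed number of the strongest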;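 also: 0% = full reaction with DMSO carrier and 100% = background rate without enzyme reaction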
# Spn DPM-DC inh – inhibitors of Streptococcus pneumoniae diphosphomevalonate decarboxylase. purified DPM-DC, PK/LDH coupled NADH fluorescence. calls only at 10 µM. 65,000 tested, 0.49% active. AID 556;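 active = the 320 compounds with the highest percent inhibition in the single-dose primary screen, excluding strongly autofluorescent ones, cut at about 32% in these data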;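 also: kinetic rate of NADH fluorescence loss reporting ADP formed by the decarboxylase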
# Fluor 339 460 – intrinsic fluorescence of library compounds, ex339/em460 – biochemical, MLSMR library, data from DPM-DC assay, artefact control, profiling panel | fluorescence fold increase at 10 µM | compound autofluorescence, ex339/em460 nm, NADH buffer; active compounds read high; 1 = no-compound wells, NADH background | 65,000 tested, 5.5% active;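 active = at 10 µM, mean starting fluorescence two-fold or more over control wells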;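 also: signal is the first read of a kinetic run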
# Abs 340nm – compound absorbs light at 340 nm | compound absorbance at 340 nm, fold over control | fold change at 10 µM | 65,000 tested, under 10 active | AID 708;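 active = at 10 µM dose, initial 340 nm absorbance at least 2 fold that of control wells; inactive = change under 2 fold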;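 also: initial absorbance extrapolated from kinetic A340 decline of NADH oxidation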
# MK inhibit – inhibitors of Streptococcus pneumoniae mevalonate kinase | purified MK, PK/LDH-coupled NADH absorbance 340 nm | inhibition, % at 10 µM | 65,000 tested, 0.48% active;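 active = ranked among the strongest by inhibition in the single 10 µM screen, a fixed top-ranked set picked for dose follow-up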
# Numbers without * were called inactive; i = inactive; · = no result given; + = active, no number. This is a sample that favours compounds with a hit; in the whole collection about 6.3% have one here.
SMILES,NADH enzymes,PMK inhibit,Spn DPM-DC inh,Fluor 339 460,Abs 340nm,MK inhibit
O=C(NC1CCCC1)c1ccc2nc[nH]c2c1,4%,11,i,1.1,1,11
COc1cc2cc(CN(Cc3nnnn3Cc3ccccc3)CC3CCCO3)c(=O)[nH]c2cc1OC (stereo not given),18%,15,i,3.3*,1.1,13
Cc1ccc(S(=O)(=O)c2cc3c(=O)n4cc(C)ccc4nc3n(CC3CCCO3)c2=N)cc1 (stereo not given),8%,1,i,2.1*,1.1,9
COc1ccc(OC)c(-n2c(-c3cccc(O)c3)n[nH]c2=S)c1,27%,0,i,1.2,1,66*
CC1CCN(c2ccc(C(=O)O)cc2N)CC1,11%,18,i,1.4,1,10
O=C(CN1CCOCC1)Nc1c2c(nc3ccccc13)N(Cc1ccccc1)CC2,10%,12,·,3.7*,1.1,8
COC(=O)c1[nH]c2ccc(C)cc2c1NC(=O)CN1CCN(C(=O)c2ccccc2)CC1,4%,6,·,2.9*,1,9
CCn1c2ccccc2c2nnc(SCN3C(=O)c4ccccc4C3=O)nc21,3%,4,i,1.1,1.1,4
CCC(=O)Nc1cccc(NC(=O)CSc2nnnn2Cc2ccccc2)c1,16%,8,+,1.3,1,7
CCOc1ccc(C(C)=O)cc1COc1ccc(-n2cnnn2)cc1,3%,11,i,1,0.99,2
N#CC(C(=O)NC1CCCCC1)c1nc2ccccc2nc1N1CCCCC1 (stereo not given),55%,41*,+,1.8,1.1,31
CCN(CC)S(=O)(=O)c1ccc(Nc2nc3ccccc3n3nnnc23)cc1,7%,7,i,3.6*,1.1,0
C=CCn1c(=N)c(C(=O)OCC)cc2c(=O)n3cccc(C)c3nc21,0%,0,·,2.3*,1.1,0
Cc1cccc(OCC2=NS(=O)(=O)c3ccccc3N2)c1,5%,10,i,1.1,0.99,5
CCCn1nnc(NC(=O)c2ccco2)n1,9%,6,i,1.1,1.1,9
CCN(CC)CCCN(Cc1cc2cc(OC)ccc2[nH]c1=O)C(=O)Nc1ccccc1,7%,16,i,1.8,0.99,2
CN(Cc1c(F)cccc1Cl)c1ccc(S(=O)(=O)N2CCOCC2)cn1,8%,10,i,2.6*,1,0
OCC#Cc1cnc2ccccc2c1,11%,10,i,1.2,1.1,10
CC(C)CCn1c(N)c(S(=O)(=O)c2cccs2)c2nc3ccccc3nc21,3%,13,·,3*,1,1
Cc1ccc(C2NC(=O)c3ccccc3N2)s1 (stereo not given),8%,13,·,2.1*,1.1,2
CC(=O)c1ccc(OCC(O)CN(C)Cc2cccs2)cc1 (stereo not given),14%,10,i,1.1,1,27
COc1ccc(-c2c(C)nn3c(N4CCN(Cc5ccccc5)CC4)cc(C)nc23)cc1OC,5%,6,i,1.1,1.1,4
COc1cccc(CNc2nc3nc(C)c(Cl)c(C)n3n2)c1,3%,9,·,2.3*,1,3
N#Cc1c(N)nc2c(c1-c1ccncc1)CCCC2,10%,9,i,3.2*,1.1,3
Cn1c(NCCCO)nc2c(c1=O)C1(CCCCC1)Cc1ccccc1-2,9%,11,·,3.8*,1.1,7
SMILES,NADH enzymes,PMK inhibit,Spn DPM-DC inh,Fluor 339 460,Abs 340nm,MK inhibit
COCCNC(=O)C(C#N)c1nc2ccccc2nc1N1CCCCCC1 (stereo not given),20%,10,+,2.5*,1.1,5
COCCOC(=O)C1=C(C)N=C2SCCC(=O)N2C1c1cc(Br)ccc1OC (stereo not given),9%,13,i,1,1.1,10
COC(=O)c1ccc2c(=O)n(Cc3ccc4c(c3)OCO4)c(SCC(=O)N3CCCC3)nc2c1,7%,16,i,1.1,1,6
CCSc1ccc2nnc(-c3ccc(F)cc3)n2n1,12%,14,i,2*,1,11
CCOC(=O)c1[nH]c2ccc(OCC)cc2c1NC(=O)CN1CCN(c2ccccc2)CC1,3%,8,i,3.2*,1.1,2
Cn1cc(C(=O)NCCc2ccccc2)c(=O)c2cc(S(=O)(=O)N3CCOCC3)ccc21,4%,7,i,1.1,1,4
Cc1ccc(NC(=O)N2CCC(c3nc4c(nnn4Cc4cccc(Cl)c4)c(=O)[nH]3)CC2)cc1,3%,5,i,1.1,1,4
Cc1c(NC(=O)OCCSc2nc(N(C)C)nc(N(C)C)n2)sc(=S)n1C,11%,24,i,1,1.1,8
CC1(C)CC(=O)C2=C(C1)Oc1nc3ccccc3cc1C2C(C#N)C#N (stereo not given),4%,0,i,1.1,1,8
CCC1Oc2ccc(C)cc2N(CC(=O)NCCN2CCCCCC2)C1=O (stereo not given),8%,25*,i,1.1,1,0
CC1=CC2=NC(=O)CC(C)(C(=O)N(CC(=O)NC(C)(C)C)C3CCCC3)N2C=C1 (stereo not given),4%,7,·,3.8*,1.1,0
CCC(=O)Nc1cc(NC(=O)CSc2nnc(C(C)C)n2CC)ccc1C,8%,15,i,1.1,0.98,9
O=C(NCc1ccco1)Nc1ccc2nsnc2c1,4%,0,·,2.4*,1,5
C=CCn1c(=N)c(C(=O)OC)cc2c(=O)n3cccc(C)c3nc21,11%,20,·,3.8*,1,2
CCOc1ccccc1-c1nc2c([nH]1)c(=O)n(C)c(=O)n2C,8%,9,i,2.9*,1.1,0
CCOC(=O)N1CC=C2C(C#N)=C(N)C(C#N)(C#N)[C@H](c3ccsc3)[C@H]2C1,12%,19,i,1.7,1,13
Cc1ccc(C2C3=C(CC(C)(C)CC3=O)N(CCN3CCOCC3)C3=C2C(=O)CC(C)(C)C3)cc1,16%,5,+,3.8*,0.99,8
CC(=O)Oc1ccc(NC(=O)CSc2ccccc2)cc1,3%,5,i,1.1,1.1,5
O=C(c1ccccc1F)N(Cc1ccc(F)cc1)C1CCS(=O)(=O)C1 (stereo not given),9%,13,i,1.1,0.99,15
O=C(c1cnn2c(C(F)(F)F)cc(-c3ccccc3)nc12)N1CCOCC1,10%,11,i,1.3,1.1,6
CCOC(=O)C1=C(N)OC2=C(C(=O)CC(C)(C)C2)C1c1ccccc1OCC#N (stereo not given),5%,15,i,1.1,0.99,0
CCCn1c(SCc2cc(=O)oc3ccc4ccccc4c23)n[nH]c1=O,9%,17,·,2.1*,1.1,0
Cc1cccc(N(C)C(=O)c2cc3cc4ccc(C)cc4nc3o2)c1,3%,9,i,1.4,1.1,4
CCC1CCCCN1C(=O)CSc1nnc(-c2c[nH]c3ccccc23)o1 (stereo not given),11%,16,i,1.1,0.97,9
COC(=O)CN(c1ccc(F)cc1)S(=O)(=O)c1ccc2c(c1)OCCO2,3%,0,i,1,1,8
CCCCn1nc(NC(=O)c2cccs2)c2cc3cc(OC)ccc3nc21,7%,10,·,3.6*,1,4
CCOC(=O)c1c(NC(=O)c2nc3n(n2)C(C(F)F)CC(C)N3)sc2c1CCCC2 (stereo not given),12%,17,·,5.1*,1.1,6
COc1ccc(OCCn2c(=N)n(CCO)c3ccccc32)cc1,4%,3,i,1.1,1,4

# From PubChem BioAssay
